These results are taken from PubChem BioAssay (NCATS).

Molecules are shown by their SMILES. Inconclusive results are not listed. A call without a number means that no potency is given here. Active and inactive are the calls of the source. Calls follow the shape of the dose curve; as a rule, active = well fitted inhibition curve with a large enough effect; inconclusive = small, poorly fitted or top-dose-only effect; inactive = no such curve, though single readings can be large or run the other way.
Potency is read from the fitted curve at half-maximal effect.

Chain of Glutaminase kidney isoform, mitochondrial (Homo sapiens) (O94925 whole entry, looked up, canonical isoform): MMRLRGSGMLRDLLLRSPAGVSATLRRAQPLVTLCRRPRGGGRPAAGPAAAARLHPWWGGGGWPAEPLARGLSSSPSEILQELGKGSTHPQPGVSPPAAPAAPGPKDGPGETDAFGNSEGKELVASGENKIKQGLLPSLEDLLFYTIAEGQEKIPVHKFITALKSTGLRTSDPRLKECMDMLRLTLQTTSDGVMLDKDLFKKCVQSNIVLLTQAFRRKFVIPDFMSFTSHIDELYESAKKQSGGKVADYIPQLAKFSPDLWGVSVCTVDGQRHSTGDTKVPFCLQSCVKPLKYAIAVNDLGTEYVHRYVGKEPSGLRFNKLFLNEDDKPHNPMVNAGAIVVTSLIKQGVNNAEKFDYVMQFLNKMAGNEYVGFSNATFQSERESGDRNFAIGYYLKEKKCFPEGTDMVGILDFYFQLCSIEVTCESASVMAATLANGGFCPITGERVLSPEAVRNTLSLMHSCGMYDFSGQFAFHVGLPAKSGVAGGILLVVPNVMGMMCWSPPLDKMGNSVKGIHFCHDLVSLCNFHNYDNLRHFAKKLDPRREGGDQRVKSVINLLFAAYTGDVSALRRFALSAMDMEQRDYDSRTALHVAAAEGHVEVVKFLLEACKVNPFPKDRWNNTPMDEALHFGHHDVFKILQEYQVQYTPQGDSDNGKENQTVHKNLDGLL

This assay has as its target Glutaminase kidney isoform, mitochondrial (Homo sapiens) (UniProt O94925). The experiment in a line: qHTS for Inhibitors of Glutaminase (GLS): LOPAC Validation (AID 624146). Also: nearly all actives have a fitted effect of over 60% in size. To be noted: glutaminase enzyme activity inhibition; series mostly up to 46.1 µM. An excerpt: Glutaminase (GLS) catalyzes the hydrolysis of glutamine into glutamate and ammonia. It plays a critical role in glutaminolysis, which is an important energy source for proliferating cells. It was shown that c-Myc, an oncogenic transcription factor known to regulate microRNAs and to stimulate cell proliferation, increases glutamine metabolism by stimulating the expression of GLS via direct suppression of miR23a and miR23b.
GLS is also thought to play a pathogenic role on HAD using a human HIV-1 infected macrophage system. […] GLS inhibition limits glutamate release and provides neuroprotection against HIV-1 infected macrophages.
The overall goal of this project is to identify small molecule inhibitors of GLS through quantitative high throughput screening (qHTS) of the MLSMR. A validated potent and selective inhibitor can be used as a tool molecule to further study the pharmacology of its target as well as explore its potential therapeutic application in cancer and inflammatory neurological disorders, such as HIV1-associated dementia (HAD) and multiple sclerosis.
NIH Chemical Genomics Center [NCGC]
NIH Molecular Libraries Probe Centers Network [MLPCN]
Assay Submitter (PI): Barbara S. Slusher, Johns Hopkins University
Three 3 uL of hKGA is dispensed into black well 1536-well plates in 45 mM KH2PO4 (pH 8.2), 0.02% Tween-20. Then 23 nL of compounds are added through pin tool transfer. To this, 1 uL of 1mM L-Glutamine and 1 uL of a solution of L-Glutamateoxidase, HRP, Amplex red are added. Plate is centrifuged for 25 sec before an initial fluorescence read is obtained on the ViewLux, after 30 min of RT incubation, the final read is taken on the ViewLux.
(Quantitative high-throughput screening tests each substance at several concentrations.)
Take `CC(=O)O[C@H]1C(=O)[C@@]2(C)C([C@H](OC(=O)c3ccccc3)[C@]3(O)C[C@H](OC(=O)[C@H](O)[C@@H](NC(=O)c4ccccc4)c4ccccc4)C(C)=C1C3(C)C)[C@]1(OC(C)=O)CO[C@@H]1C[C@@H]2O` (stereo not given in full): the Potency entry was “inactive”. To `O=C1c2c(O)cc(O)cc2OC(c2ccc(O)c(O)c2)C1O` (stereo not given) belongs 0.708 µM (active). To `NCCCCNCCCN` belongs “inactive”. To `Nc1nc(OCc2ccccc2)c2[nH]cnc2n1` belongs “inactive”; to `Nc1nc(N)c(N=O)c(OCC2CCCCC2)n1`, “inactive”. Consider `NC(=NCc1ccccc1)NC(=O)c1nc(Cl)c(N)nc1N`, for which the Potency result was “inactive”. To `COc1cc2nc(N3CCN(C(=O)C4CCCO4)CC3)nc(N)c2cc1OC` (stereo not given) belongs “inactive”; to `CNC[C@H](O)c1ccc(O)c(O)c1`, “inactive”. With `CCOC(=O)C(C)Oc1cccc2c(=O)n(CC(=O)Nc3ccc4c(c3)OCCO4)ccc12` (stereo not given) the entry was “inactive”; with `CCN(CC)C(=S)SSC(=S)N(CC)CC`, 7.94 µM (active); with `O=C1NC(=O)C(c2ccccc2[N+](=O)[O-])=C1Nc1ccc(O)c(Cl)c1`, 10 µM (active).

In the case of `CC1(C)NC(=O)N(c2ccc([N+](=O)[O-])c(C(F)(F)F)c2)C1=O`, the Potency result is “inactive”. With `O=C(O)c1cccnc1Nc1cccc(C(F)(F)F)c1` the entry was “inactive”; with `COc1ccc2cc([C@H](C)C(=O)O)ccc2c1`, “inactive”; with `Oc1ccc(-c2nc(-c3ccc(F)cc3)c(-c3ccncc3)[nH]2)cc1`, “inactive”. `O=C1c2ccccc2-c2n[nH]c3cccc1c23`: the Potency result is “inactive”. For `COc1ccccc1N1CCN(CCN(C(=O)C2CCCCC2)c2ccccn2)CC1`, the Potency result is “inactive”. For `Nc1ccn([C@@H]2O[C@H](CO)[C@@H](O)C2O)c(=O)n1` (stereo not given in full), the Potency entry is “inactive”. Regarding `CC(=O)N1CCN(c2ccc(OC[C@H]3CO[C@](Cn4ccnc4)(c4ccc(Cl)cc4Cl)O3)cc2)CC1`, the Potency entry was “inactive”. To `O=C(c1ccccc1)c1ccc2n1CCC2C(=O)O` (stereo not given) belongs “inactive”. As for `C[C@H](Cc1ccc(O)c(O)c1)[C@@H](C)Cc1ccc(O)c(O)c1`, the Potency was 0.631 µM (active). Turning to `CN(C)CCCC1(c2ccc(F)cc2)OCc2cc(C#N)ccc21` (stereo not given), the Potency entry was “inactive”. On to `OC(CN1CCN(c2cccc(Cl)c2)CC1)C(c1ccccc1)c1ccccc1` (stereo not given), for which the Potency result was “inactive”. To `O=c1cc(N2CCOCC2)oc2c(-c3ccccc3)cccc12` belongs “inactive”. As for `C[C@@H](N)C1CCC(C(=O)Nc2ccncc2)CC1` (stereo not given in full), the Potency result is “inactive”.
